# According to article PMC5540273 (PLoS ONE, 2017):
# Assays:
# TIE2 = system: T1, TIE2
# T1 construct: gene TEK
# TRKA = system: T2, TRKA
# T2 construct: gene NTRK1
# TRKC = system: T3, TRKC
# T3 construct: gene NTRK3
# [1] = system: TYK2(JH1domain-catalytic)
# 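Also: kd values determined as follow-up on hits from a single-replicate KINOMEscan panel screen.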
smiles,measurement,setting,value
Fc1cc(Cl)ccc1Nc1ccnc2cc(-c3ccc(CN4CCCCC4)o3)ccc12 [GW560116],Kd,SRC,4.4 µM
O=C1NC(=O)C(N2CCc3ccccc32)=C1c1ccccc1Cl [SB-373598],Kd,SRMS,> 10 µM
same,Kd,TAOK2,> 10 µM
Cc1ccc(C(=O)Nc2ccc(Nc3ccnc4cc(-c5ccccn5)ccc34)cc2O)cc1.Cl [GW440146],Kd,SRMS,0.35 µM
same,Kd,TNK2,0.12 µM
COc1cccc(-c2cc(-c3c[nH]nc3-c3ccccn3)ccn2)c1 [GW680338],Kd,SRPK1,> 10 µM
CS(=O)(=O)c1ccc(-c2nc3n(c2-c2ccncc2)CCC3)cc1 [SKF-105942],Kd,STK16,> 10 µM
same,Kd,TSSK1B,> 10 µM
COc1cc2ncn(-c3cc(OCC4CCCO4)c(C(N)=O)s3)c2cc1OC (centres unmarked) [GSK204607],Kd,STK35,3.6 µM
Cl.O=C(Nc1cccc(-c2nn3ncccc3c2-c2ccnc(Nc3cccnc3)n2)c1)c1c(F)cccc1F [GSK312879],Kd,STK36,0.098 µM
Cc1ccccc1-n1cnc2c(N)ncnc21 [SKF-97510],Kd,SYK,> 10 µM
same,Kd,TLK1,> 10 µM
O=C(Nc1ccccc1)Nc1cccc(Oc2ccc3nccn3n2)c1,Kd,TIE2,> 10 µM
NC(=O)c1nnc2ccccc2c1N,Kd,TIE2,> 10 µM
Cc1ccc(-c2cc(-c3c[nH]nc3-c3ccccn3)ccn2)cc1 [GW684088],Kd,TNIK,0.16 µM
COc1ccc(Nc2nccc(-c3cccc(NC(=O)c4cc5cc(F)ccc5[nH]4)c3)n2)cc1 [GSK1229782],Kd,TNIK,0.82 µM
Cc1cc(-c2ccc3c(c2)CC[C@@H](N[C@@H](C)c2ccccc2)C3)cnc1N.Cl [GW412617],Kd,TRKA,2.5 µM
COc1cccc(NC(=O)NC2CCN(c3ccnc(Nc4ccc(F)cc4)n3)C2)c1 (centres unmarked) [GSK1379721],Kd,TRKC,0.31 µM
Cn1ccc2ncnc(Oc3ccc(Nc4nc5ccccc5[nH]4)cc3)c21,Kd,TRPM6,> 10 µM
CCCc1ccc(S(=O)(=O)NC2CCN(c3ccnc(Nc4ccc(F)cc4)n3)C2)cc1 (centres unmarked) [GSK1379715],Kd,TSSK1B,> 10 µM
Cc1cccc(-c2cc(Nc3ccncc3)c3ccccc3n2)n1 [GSK223675],Kd,TXK,> 10 µM
Cc1csc(-c2nc(Nc3ccncc3)c3ccccc3n2)n1 [GW869640],Kd,[1],> 10 µM
Cl.Oc1ccc(-c2nc(-c3ccccc3)[nH]c2-c2ccncc2)cc1 [SB-428218],Kd,[1],> 10 µM
